Test results published in ChEMBL document CHEMBL3988442, “University of Dundee, Small-Polar-MMV Screening Library” (2021).
For some assays here: Results with a measured potency or affinity are listed apart.

Tests used:
Design in all cases: scale not given: direction of the effect not stated beside the values
[1] = target: Protein translocase subunit SecA (Escherichia coli (strain K12)) (UniProt P10408); assay: Assay to Identify E. coli SecA ATPase Inhibitors; assay type: functional; details: 30 µM
[2] = target: T1, Ubiquitin-activating enzyme e1, putative (Leishmania donovani (strain BPK282A1)) (UniProt E9BSI1); assay: Leishmania donovani Ubiquitin Activating Enzyme (LdE1); assay type: functional; details: 30 µM
T1 sequence (whole entry): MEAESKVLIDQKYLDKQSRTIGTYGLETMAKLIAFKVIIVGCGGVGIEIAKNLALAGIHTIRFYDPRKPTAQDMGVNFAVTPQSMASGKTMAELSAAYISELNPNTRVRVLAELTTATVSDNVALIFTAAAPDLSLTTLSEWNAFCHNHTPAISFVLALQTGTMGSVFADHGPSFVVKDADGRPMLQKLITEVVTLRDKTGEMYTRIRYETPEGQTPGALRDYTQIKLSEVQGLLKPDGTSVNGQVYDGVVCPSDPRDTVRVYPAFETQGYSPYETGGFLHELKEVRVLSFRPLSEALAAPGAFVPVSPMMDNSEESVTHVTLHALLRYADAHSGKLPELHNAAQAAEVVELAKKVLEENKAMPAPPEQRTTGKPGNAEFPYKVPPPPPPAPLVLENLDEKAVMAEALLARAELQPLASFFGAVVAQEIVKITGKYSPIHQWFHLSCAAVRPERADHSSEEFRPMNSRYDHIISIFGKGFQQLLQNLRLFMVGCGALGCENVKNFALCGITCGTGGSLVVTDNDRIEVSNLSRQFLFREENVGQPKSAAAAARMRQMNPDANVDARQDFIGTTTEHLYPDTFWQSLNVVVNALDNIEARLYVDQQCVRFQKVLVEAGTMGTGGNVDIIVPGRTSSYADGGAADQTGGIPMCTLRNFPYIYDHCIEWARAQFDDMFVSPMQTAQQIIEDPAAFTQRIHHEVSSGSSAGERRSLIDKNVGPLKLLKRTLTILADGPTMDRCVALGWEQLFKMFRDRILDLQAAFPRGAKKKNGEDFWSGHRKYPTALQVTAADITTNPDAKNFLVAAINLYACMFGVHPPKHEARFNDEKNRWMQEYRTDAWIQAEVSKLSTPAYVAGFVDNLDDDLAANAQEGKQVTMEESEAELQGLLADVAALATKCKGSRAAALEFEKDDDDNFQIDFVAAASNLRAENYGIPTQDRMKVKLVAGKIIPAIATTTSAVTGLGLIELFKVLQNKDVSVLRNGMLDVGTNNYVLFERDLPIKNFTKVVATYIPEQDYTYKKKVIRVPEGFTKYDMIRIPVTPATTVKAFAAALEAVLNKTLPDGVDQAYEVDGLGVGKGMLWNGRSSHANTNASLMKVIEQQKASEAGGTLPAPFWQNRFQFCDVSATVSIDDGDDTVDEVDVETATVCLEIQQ

[3] = target: Sialic acid-binding Ig-like lectin 9 (Homo sapiens) (UniProt Q9Y336); assay: Hs-Siglec9 ALPHAscreen SOP 20170721; details: 10 µM
Trypanosoma cruzi = assay: Trypanosoma cruzi phosphomannomutase and mannose-1-phosphate guanylyltransferase assay; assay type: functional; details: 10 µM
[4] = target: T2, Arginase-2, mitochondrial (Homo sapiens) (UniProt P78540); assay: in vitro enzyme assay to detect the production of urea directly proportional to the activity of Arginase II; assay type: functional; details: 33.3 µM; also: in the data most compounds retested in dose-response had high values
T2 sequence (whole entry): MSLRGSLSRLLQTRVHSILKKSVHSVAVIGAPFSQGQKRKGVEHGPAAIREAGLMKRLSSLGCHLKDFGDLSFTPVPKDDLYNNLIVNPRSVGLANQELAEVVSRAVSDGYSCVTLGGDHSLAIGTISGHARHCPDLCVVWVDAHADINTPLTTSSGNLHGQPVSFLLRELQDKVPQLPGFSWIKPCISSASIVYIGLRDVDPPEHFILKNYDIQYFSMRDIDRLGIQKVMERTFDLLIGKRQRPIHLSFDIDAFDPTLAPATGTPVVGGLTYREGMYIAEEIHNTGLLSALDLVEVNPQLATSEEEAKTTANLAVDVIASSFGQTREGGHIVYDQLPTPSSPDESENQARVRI

[5] = target: T3, Proteasome subunit beta (Trypanosoma cruzi) (UniProt O96673); assay: Trypanosoma cruzi proteasome chymotrypsin-like activity (TcProtChymo) assay.; also: in the data most compounds retested in dose-response had high values; assay type: functional; details: 9.37 µM
T3 sequence (whole entry): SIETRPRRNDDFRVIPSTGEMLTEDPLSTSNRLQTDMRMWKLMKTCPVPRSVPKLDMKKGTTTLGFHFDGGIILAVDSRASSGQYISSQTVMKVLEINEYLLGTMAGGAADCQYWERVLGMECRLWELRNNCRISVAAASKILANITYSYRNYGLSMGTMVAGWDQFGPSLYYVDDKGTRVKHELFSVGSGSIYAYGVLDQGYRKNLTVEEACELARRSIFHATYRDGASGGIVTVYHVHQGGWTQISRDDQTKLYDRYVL

Homo sapiens = species: Homo sapiens; assay: To identify inhibition of the IFN signalling (Jak-Stat) pathway via expression of an eGFP reporter gene under the control of an IFN-stimulated response element (ISRE) containing MxA promoter.; assay type: functional; details: 30 µM
[6] = target: T4, Tyrosyl-tRNA synthetase, putative (Trypanosoma cruzi (strain CL Brener)) (UniProt Q4DSP6); assay: Trypanosoma cruzi tyrosyl tRNA synthetase (TcYRS) _High Tyrosine SOP; assay type: functional; details: 30 µM; also: in the data most compounds retested in dose-response had high values
T4 sequence (whole entry): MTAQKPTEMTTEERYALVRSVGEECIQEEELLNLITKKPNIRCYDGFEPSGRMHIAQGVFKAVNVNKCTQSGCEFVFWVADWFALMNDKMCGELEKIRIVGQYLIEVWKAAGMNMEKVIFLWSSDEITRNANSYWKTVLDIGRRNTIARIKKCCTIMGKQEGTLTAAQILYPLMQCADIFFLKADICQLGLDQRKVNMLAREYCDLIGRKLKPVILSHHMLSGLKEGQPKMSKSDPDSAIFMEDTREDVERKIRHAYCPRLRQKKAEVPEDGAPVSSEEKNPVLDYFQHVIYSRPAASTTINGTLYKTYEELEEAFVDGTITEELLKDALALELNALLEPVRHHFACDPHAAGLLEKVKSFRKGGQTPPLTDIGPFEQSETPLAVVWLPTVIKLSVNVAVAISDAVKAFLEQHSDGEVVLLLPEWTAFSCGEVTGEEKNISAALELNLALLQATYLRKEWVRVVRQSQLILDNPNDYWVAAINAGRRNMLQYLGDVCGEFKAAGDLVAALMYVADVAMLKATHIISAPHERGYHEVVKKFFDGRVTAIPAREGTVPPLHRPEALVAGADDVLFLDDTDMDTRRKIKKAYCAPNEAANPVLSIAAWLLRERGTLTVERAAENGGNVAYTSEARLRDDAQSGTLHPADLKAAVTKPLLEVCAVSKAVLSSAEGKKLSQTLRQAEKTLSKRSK

[7] = target: T4, Tyrosyl-tRNA synthetase, putative (Trypanosoma cruzi (strain CL Brener)); assay: Trypanosoma cruzi tyrosyl tRNA synthetase (TcYRS) SOP; assay type: functional; details: 30 µM
[8] = target: Chromo domain-containing protein 1 (Saccharomyces cerevisiae (strain ATCC 204508 / S288c) (Baker's yeast)) (UniProt P32657); assay: ScCHD-1 Enzyme Inhibition Assay; assay type: functional; details: 30 µM; also: in the data most compounds retested in dose-response had high values
Chain of Chromo domain-containing protein 1 (Saccharomyces cerevisiae (strain ATCC 204508 / S288c) (Baker's yeast)) (P32657 whole entry, the tested form may be a part): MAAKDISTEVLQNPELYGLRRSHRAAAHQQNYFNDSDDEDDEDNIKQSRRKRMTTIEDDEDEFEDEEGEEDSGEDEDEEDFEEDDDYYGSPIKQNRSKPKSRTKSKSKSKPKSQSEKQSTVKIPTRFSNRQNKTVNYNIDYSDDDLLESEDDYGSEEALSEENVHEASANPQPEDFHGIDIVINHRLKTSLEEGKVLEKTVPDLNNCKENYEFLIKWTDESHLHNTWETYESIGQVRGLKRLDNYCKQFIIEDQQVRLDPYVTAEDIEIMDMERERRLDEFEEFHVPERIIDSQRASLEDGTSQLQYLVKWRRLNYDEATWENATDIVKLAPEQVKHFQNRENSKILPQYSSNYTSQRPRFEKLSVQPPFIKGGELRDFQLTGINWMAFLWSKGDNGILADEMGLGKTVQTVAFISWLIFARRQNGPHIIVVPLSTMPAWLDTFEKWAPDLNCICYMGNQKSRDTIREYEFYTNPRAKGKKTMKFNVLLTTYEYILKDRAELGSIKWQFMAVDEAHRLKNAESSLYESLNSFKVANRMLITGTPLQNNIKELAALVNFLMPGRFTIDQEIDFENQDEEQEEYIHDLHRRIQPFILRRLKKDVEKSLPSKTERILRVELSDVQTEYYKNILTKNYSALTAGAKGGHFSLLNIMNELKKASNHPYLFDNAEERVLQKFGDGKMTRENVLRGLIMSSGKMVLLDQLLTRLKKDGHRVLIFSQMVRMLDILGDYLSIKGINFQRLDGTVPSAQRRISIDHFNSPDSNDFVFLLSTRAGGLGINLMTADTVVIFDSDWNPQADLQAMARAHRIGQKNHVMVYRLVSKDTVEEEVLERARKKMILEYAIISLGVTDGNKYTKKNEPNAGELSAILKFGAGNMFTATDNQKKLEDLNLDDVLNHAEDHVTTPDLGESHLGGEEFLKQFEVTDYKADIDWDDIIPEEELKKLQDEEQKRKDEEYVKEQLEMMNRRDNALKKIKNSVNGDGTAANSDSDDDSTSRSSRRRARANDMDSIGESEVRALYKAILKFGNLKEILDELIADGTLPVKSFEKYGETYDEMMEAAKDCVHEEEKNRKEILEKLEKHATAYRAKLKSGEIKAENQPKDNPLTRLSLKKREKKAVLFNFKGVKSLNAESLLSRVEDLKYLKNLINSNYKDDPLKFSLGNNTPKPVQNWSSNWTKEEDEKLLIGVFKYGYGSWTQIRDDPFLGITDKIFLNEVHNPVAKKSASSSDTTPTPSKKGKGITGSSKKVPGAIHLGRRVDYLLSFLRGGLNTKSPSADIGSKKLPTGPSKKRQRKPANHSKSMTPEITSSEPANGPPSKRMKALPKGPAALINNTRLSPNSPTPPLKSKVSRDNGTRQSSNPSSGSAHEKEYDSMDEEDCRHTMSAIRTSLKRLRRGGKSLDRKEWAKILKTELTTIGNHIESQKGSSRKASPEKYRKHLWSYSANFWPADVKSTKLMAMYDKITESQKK

Chain of Sialic acid-binding Ig-like lectin 9 (Homo sapiens) (Q9Y336 whole entry): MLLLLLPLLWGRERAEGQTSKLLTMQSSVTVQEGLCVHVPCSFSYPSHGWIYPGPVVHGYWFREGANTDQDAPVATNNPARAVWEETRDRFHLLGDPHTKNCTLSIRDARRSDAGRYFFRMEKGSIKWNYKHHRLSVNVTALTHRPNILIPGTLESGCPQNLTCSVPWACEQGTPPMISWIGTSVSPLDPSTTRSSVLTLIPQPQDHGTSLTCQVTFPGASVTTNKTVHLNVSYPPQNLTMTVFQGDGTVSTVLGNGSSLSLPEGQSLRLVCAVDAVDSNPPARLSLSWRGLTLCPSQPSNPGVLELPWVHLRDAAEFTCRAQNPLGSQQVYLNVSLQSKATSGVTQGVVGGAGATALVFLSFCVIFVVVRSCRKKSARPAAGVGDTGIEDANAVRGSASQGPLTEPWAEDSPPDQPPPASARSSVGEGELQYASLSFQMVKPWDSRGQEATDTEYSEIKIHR
Chain of Protein translocase subunit SecA (Escherichia coli (strain K12)) (P10408 whole entry): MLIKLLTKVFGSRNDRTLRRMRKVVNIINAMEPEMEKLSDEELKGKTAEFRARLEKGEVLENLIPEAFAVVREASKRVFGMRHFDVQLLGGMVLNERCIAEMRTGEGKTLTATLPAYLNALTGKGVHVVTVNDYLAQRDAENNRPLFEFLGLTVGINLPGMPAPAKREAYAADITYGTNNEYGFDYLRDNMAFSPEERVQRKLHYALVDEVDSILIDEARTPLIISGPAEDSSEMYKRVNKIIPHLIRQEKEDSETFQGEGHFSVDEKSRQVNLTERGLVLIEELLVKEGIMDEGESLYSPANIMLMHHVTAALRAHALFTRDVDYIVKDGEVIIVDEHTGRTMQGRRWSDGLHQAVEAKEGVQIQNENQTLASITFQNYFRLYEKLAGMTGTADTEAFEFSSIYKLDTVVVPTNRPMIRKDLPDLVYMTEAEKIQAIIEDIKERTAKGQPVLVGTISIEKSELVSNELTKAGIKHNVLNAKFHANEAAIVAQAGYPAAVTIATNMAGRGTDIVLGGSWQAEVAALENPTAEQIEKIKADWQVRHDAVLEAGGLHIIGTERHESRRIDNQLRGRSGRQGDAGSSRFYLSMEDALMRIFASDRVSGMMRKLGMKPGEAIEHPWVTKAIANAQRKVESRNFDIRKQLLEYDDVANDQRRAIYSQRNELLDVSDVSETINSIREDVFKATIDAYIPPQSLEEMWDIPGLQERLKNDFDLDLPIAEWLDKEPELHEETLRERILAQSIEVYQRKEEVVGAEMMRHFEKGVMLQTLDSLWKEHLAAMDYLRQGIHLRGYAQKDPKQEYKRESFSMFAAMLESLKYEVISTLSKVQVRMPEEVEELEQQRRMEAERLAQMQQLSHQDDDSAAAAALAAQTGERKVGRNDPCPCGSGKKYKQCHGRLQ

Row | Compound | Percent Effect [1] [%] | Percent Effect [2] [%] | Percent Effect [3] [%] | Percent Effect (Trypanosoma cruzi) [%] | Percent Effect [4] [%] | Percent Effect [5] [%] | Percent Effect (Homo sapiens) [%] | Percent Effect [6] [%] | Percent Effect [7] [%] | Percent Effect [8] [%]
1 | CN(C)c1ncccc1CNS(=O)(=O)c1ccccc1F | -0.976 | 15.6 | -3.68 | -3.17 | 2.66 | 13.3 | 19.8 | 4.9 | 11.8 | -9.97
2 | CC(NC(=O)CCn1cncn1)c1nnc2n1CCCCC2 (stereo not given) | -3.71 | 20.8 | 8.71 | 5.04 | 10.4 | 1.93 | 17.2 | 3.92 | 18.8 | -8.72
3 | O=C(CCN1CCCN(c2nccs2)CC1)NCC1CCCCC1 | -2.39 | 5.33 | 1.99 | -3.61 | 0 | 9.41 | 3.1 | 6.84 | 7.69 | -5.72
4 | Cn1nc2c(cc1=O)CN(Cc1nc(-c3cccs3)no1)CC2 | -4.37 | 5.33 | 3.65 | 1.61 | -1.77 | 13.7 | 12.3 | -0.526 | 2.56 | -8.34
5 | Cn1cc(CN2CCCN(C(=O)c3cn4ccccc4n3)CC2)cn1 | -2.59 | 25.6 | -16.8 | 4.04 | -0.41 | 20.1 | 13.6 | 3.35 | 22.9 | 15.2
6 | Nc1cc(CCC2CN(Cc3ccc(C(=O)O)cc3)CCO2)ccn1 (stereo not given) | -3.81 | 9.33 | -7.05 | -5.72 | -1.77 | 13 | 12.6 | -1.06 | 2.5 | -22
7 | CCn1nc(C)c(CCNC(=O)C2CCCN(CC(N)=O)C2)c1C (stereo not given) | -8.24 | 8.11 | 27.7 | 9.02 | 9.44 | 5.14 | 12.5 | 10.1 | 17.1 | -5.53
8 | COc1cc(C)c(S(=O)(=O)NCc2cccnc2N(C)C)c(C)c1 | 0.224 | 23.4 | -2.16 | 0 | -5.53 | 19.8 | 52.1 | 4.9 | 28.2 | -10.7
9 | Cc1nn(-c2ccccc2)cc1C(=O)N1CCCC(n2cccn2)C1 (stereo not given) | -2.22 | 13.3 | 4.19 | 1 | 7.09 | 9.07 | -2.62 | 4.74 | 12.8 | -12.7
10 | CNC(=O)CCCNCc1c(C)nn(C)c1N(C)C | -0.3 | 0 | 14.5 | 1.22 | 2.87 | 2.3 | -12.6 | 2.39 | 1.21 | -2.02
11 | O=C1CC(c2cccc(O)c2)c2sc(C(=O)O)c(-c3ccccc3)c2N1 (stereo not given) | 7.88 | -10.8 | -0.96 | -8.24 | -10.1 | 13 | 31.3 | -9.04 | -2.44 | -0.195
12 | CC1CCCCN1Cc1ccc(-c2ccccc2C(=O)O)cc1 (stereo not given) | -1.02 | 4 | 1.22 | -4.73 | 0.443 | 7.39 | 12.3 | 2.12 | 2.5 | -21.8
13 | COc1ncccc1C(=O)N1CCn2c(COCC3CC3)cnc2C1C (stereo not given) | -3.37 | 3.9 | -3.01 | 1.07 | -1.62 | 8.21 | -16 | 4.74 | 7.69 | 1.11
14 | CCc1nc(C2CCCN2C(=O)C2=COCC2)no1 (stereo not given) | -6.76 | 0 | 1.81 | -4.02 | -0.444 | -2.46 | 12.2 | 4.74 | -2.56 | -3.47
15 | Cc1ccc(NC2CCN(C(=O)c3cnc(C)s3)CC2)nn1 | -3.62 | 10.7 | -0.486 | -3.01 | 0.887 | -0.594 | 15.9 | 5.79 | 12.8 | -6.74
16 | O=C(NCCN1CCCCC1)c1ccoc1 | -6.92 | 7.79 | -0.674 | -7.28 | -2.66 | 4.21 | 14.7 | -2.94 | 0 | -4.75
17 | CN1CCN(CC2CC2)C(=O)c2cnc(N3CC[C@@H](O)C3)nc21 | -3.96 | 0 | -4.48 | -3.21 | -4.43 | 3.99 | -1.63 | -2.63 | -7.69 | -9.27
18 | CC(C)(C)c1cn2nc(N3CCOC(Cn4cncn4)C3)sc2n1 (stereo not given) | -1.88 | 23.1 | -8.45 | 7.79 | -2.46 | 12.4 | 13.8 | 3.35 | 22.9 | -5.11
19 | CC(Nc1cccc(CN2CCOC2=O)c1)C(=O)Nc1ccccc1F (stereo not given) | -0.263 | 7.69 | 0.909 | -1.41 | 4.51 | 3.5 | 29.9 | 2.39 | 8.43 | -5.9
20 | COc1ccc(CC(=O)NC2(C)CCS(=O)(=O)C2)cc1F (stereo not given) | -0.834 | 10.7 | -4.85 | 0.803 | -1.77 | 4.5 | 8.89 | 5.79 | 12.8 | -12.7
